# Experimental data: PubChem BioAssay (NCATS)
# How the values were obtained:
# Test in all cases: Confirmatory Screen for Target Class Profiling of Small Molecule Inhibitors of Methyltransferases (AID 1745852); for activity change, negative = inhibition: % is set by controls: 0 for no effect and ±100 for the full control effect
# [1] = target: Catechol O-methyltransferase (Homo sapiens) (UniProt P21964); settings: MTase-Glo luminescence, SAH detection, recombinant enzyme; measured here: COMT max response; stronger effect = lower value
# [2] = target: Guanidinoacetate N-methyltransferase (Homo sapiens) (UniProt Q14353); settings: MTase-Glo luminescence, SAH detection, recombinant enzyme; activity change, negative = inhibition: at 57.3 µM (top of the series) unless noted; series mostly up to 57.3 µM
# [3] = target: Nicotinamide N-methyltransferase (Homo sapiens) (UniProt P40261); settings: MTase-Glo luminescence, SAH detection, recombinant enzyme; measured here: NNMT max response; stronger effect = lower value
# [4] = target: Phenylethanolamine N-methyltransferase (Homo sapiens) (UniProt P11086); settings: MTase-Glo luminescence, SAH detection, recombinant enzyme; measured here: PNMT max response; stronger effect = lower value
# Chain of Phenylethanolamine N-methyltransferase (Homo sapiens) (P11086 whole entry, looked up): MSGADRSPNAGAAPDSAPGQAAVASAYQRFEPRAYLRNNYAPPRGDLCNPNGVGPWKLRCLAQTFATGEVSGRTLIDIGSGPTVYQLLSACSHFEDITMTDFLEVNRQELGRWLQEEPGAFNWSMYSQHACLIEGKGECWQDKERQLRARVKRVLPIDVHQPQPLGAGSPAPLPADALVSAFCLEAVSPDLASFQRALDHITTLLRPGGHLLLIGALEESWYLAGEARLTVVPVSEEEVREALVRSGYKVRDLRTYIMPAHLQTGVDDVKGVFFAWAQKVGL
# Chain of Catechol O-methyltransferase (Homo sapiens) (P21964 whole entry, looked up): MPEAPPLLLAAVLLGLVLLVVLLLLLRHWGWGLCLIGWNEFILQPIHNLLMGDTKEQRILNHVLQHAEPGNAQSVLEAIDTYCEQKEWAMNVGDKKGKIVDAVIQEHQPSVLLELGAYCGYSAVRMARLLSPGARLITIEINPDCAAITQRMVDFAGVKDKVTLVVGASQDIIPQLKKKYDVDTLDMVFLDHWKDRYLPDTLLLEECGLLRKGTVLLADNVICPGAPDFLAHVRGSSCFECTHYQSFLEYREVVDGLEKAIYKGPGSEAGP
# Chain of Nicotinamide N-methyltransferase (Homo sapiens) (P40261 whole entry, looked up): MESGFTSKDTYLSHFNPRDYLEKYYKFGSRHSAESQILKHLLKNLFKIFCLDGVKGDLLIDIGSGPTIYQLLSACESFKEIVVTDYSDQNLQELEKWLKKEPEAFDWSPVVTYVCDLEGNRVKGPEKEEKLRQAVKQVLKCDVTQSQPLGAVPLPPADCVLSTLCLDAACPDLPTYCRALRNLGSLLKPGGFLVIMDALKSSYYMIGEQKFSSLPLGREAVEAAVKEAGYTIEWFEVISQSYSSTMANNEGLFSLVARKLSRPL
SMILES,activity [1],"activity change, negative = inhibition [2]",activity [3],activity [4]
CCCC1=Nc2cc(C(=O)NCCCN3CCCCC3CC)ccc2Sc2ccc(C)cc21 (centres undefined),-2.37%,6.53%,-7.02%,1.37%
O=C(N[C@H](C1CCNCC1)C1CC(O)C1)c1ccc2nccnc2c1 (some centres undefined),-0.82%,1.16%,10.8%,3.61%
Cc1ccc(NS(=O)(=O)c2ccc3[nH]c(=O)[nH]c3c2)cc1F,-8.47%,-6.18%,-16.3%,-45.9%
N#Cc1ccccc1-c1cc2c(ccn2Cc2ccncc2)c(N2CCOCC2)n1,-6.69%,-0.304% [at 85.7 µM],-6.24%,-4.65%
CCn1cc(CN2CCCC23CCN(c2cc(C)nc4ccccc24)CC3)c(C)n1,3.11%,4.01%,-3.44%,6.12%
O=C(Cn1c(=O)oc2cc(S(=O)(=O)N3CCCC3)ccc21)Nc1ccc(F)c(Cl)c1,-3.81%,1.53%,-2.29%,-63.9%
